Only some compounds are listed: those with a hit (about 1% of all), similar ones and a draw of the others.
BLM inh = blocks DNA unwinding by human BLM helicase | P54132 | recombinant BLM DNA unwinding, fluorescence dequenching | Potency, µM (top dose mostly 56.1 µM), without a hit: at the top dose activity change, negative = inhibition, actives largely listed as inhibitors | actives 0.2% (n = 350,000);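 note: plate controls were vehicle for no effect and no enzyme for full effect; nearly all actives have a fitted effect of over 35% in size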
FEN1 inh = human FEN1 inhibition | P39748 | Recombinant FEN1 flap cleavage, fluorescence, 15 min | Potency, µM (highest dose often 114 µM), for the others: at the top dose activity change, negative = inhibition, usual class: inhibitors | actives 0.35% (n = 390,000); note: nearly all actives have a fitted effect of over 65% in size
Target sequence (P39748 whole entry, looked up): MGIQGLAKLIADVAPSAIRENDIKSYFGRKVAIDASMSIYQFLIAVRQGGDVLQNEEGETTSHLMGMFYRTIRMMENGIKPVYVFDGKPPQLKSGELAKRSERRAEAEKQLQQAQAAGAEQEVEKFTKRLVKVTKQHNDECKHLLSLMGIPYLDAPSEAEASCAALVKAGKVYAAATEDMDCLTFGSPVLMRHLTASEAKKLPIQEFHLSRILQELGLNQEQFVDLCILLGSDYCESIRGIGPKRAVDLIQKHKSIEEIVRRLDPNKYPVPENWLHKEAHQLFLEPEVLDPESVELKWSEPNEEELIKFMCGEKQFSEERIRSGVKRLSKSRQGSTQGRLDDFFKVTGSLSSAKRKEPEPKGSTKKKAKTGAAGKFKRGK
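Enzyme 10 nM, 15 min RT preincubation with compound; start with substrate 50 nM final; reads at 0 and 15 min; qHTS titration, four-parameter Hill fit.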
L3MBTL1 block = blocks human L3MBTL1. AlphaScreen L3MBTL1–H3K9me1 peptide binding. actives 0.66% (n = 230,000). AID 485360. Potency, µM (titrated, usually from 57.1 µM), inactives show at the highest dose activity, negative = inhibition, actives largely listed as inhibitors; note: nearly all actives have a fitted effect of over 60% in size
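Displacement of a biotinylated histone H3(1-15) peptide monomethylated at Lys9 (75 nM) from L3MBTL1 (50 nM) was measured by AlphaScreen after a 30 min room-temperature compound incubation; cefsulodin titration served as intraplate control.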
APE1 inh = APE1 (human) endonuclease inhibition; P27695; recombinant APE1, TAMRA/BHQ-2 abasic DNA cleavage fluorescence; Potency, µM (titrated, usually from 65.8 µM), for inactives: at the highest dose activity change, negative = inhibition, usual class: inhibitors; actives 0.35% (n = 350,000);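 note: plate controls were vehicle for no effect and reference inhibitor for full effect; nearly all actives have a fitted effect of over 55% in size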
Target sequence (P27695 whole entry, looked up): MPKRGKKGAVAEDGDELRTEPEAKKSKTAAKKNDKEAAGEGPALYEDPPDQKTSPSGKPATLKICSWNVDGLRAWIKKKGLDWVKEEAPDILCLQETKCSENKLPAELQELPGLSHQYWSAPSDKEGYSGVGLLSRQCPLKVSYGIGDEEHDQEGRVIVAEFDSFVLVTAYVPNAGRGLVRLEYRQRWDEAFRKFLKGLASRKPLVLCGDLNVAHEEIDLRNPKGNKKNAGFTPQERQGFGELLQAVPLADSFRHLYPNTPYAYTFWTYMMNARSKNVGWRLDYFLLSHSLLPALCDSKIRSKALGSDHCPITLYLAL
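Quantitative HTS: incision of a TAMRA/BHQ-2 double-stranded substrate bearing a tetrahydrofuran abasic site by 0.75 nM APE1 raises fluorescence. Substrate 50 nM final, added after 15 min compound preincubation at room temperature; progress as third-minus-first kinetic read difference.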
RECQ1 inh-1 = inhibitors of human RECQ1 DNA helicase. P46063. RECQ1 DNA unwinding, red fluorescence kinetic read. Potency, µM (doses to about 57.3 µM), inactives show at the top dose activity, negative = inhibition, usual class: inhibitors. actives 0.54% (n = 240,000). AID 2549;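 note: plate controls were vehicle for no effect and no enzyme for full effect; nearly all actives have a fitted effect of over 30% in size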
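50 nM RECQ1T1 preincubated 15 min with compound in Tris pH 8.0 buffer with MgCl2, DTT, Tween-20 and 2.5 ug/ml poly(dI-dC); started with 200 nM TAMRA/BHQ-2 forked duplex and 2 mM ATP. Unwinding read as fluorescence (525/598 nm), two reads 2 h apart.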
WRN helicase inh = WRN helicase (human) inhibition | Q14191 | WRN helicase unwinding, fluorescent forked duplex, kinetic | Potency, µM (doses to about 114 µM), for the others: at the highest dose activity change, negative = inhibition, most hits filed as inhibitors | actives 0.46% (n = 360,000); note: nearly all actives have a fitted effect of over 55% in size
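Enzyme (20 nM final) and test compound sit together 15 min at room temperature before substrate addition. Substrate is a single-forked duplex oligonucleotide (100 nM) labelled with fluorophore and quencher, with 2 mM ATP; helicase unwinding raises red fluorescence, read kinetically.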
RECQ1 conf = confirmation of human RECQ1 helicase inhibitors | shares compounds with RECQ1 inh-1 | RECQ1 helicase DNA unwinding, fluorescence | Potency, µM (series often up to 229 µM), for inactives: at the top dose activity change, negative = inhibition, actives largely listed as inhibitors | actives 28% (n = 610); note: nearly all actives have a fitted effect of over 45% in size
ADP FP counter = displaces ADP in a fluorescence polarization counter-screen for RECQ1 hits; shares compounds with RECQ1 inh-1; actives 27% (n = 530); Potency, µM (series often up to 228 µM), for inactives: top-dose activity change, negative = inhibition, most hits filed as inhibitors; AID 2711; ADP fluorescence polarization displacement counterscreen; note: nearly all actives have a fitted effect of over 45% in size
RECQ1 inh-2 = RECQ1 helicase inhibition confirmed, round 2. shares compounds with RECQ1 inh-1. recombinant RECQ1 DNA unwinding, red fluorescence. Potency, µM (titrated, usually from 119 µM), inactives show at the top dose activity, negative = inhibition, hits mostly inhibitors. actives 15% (n = 1,100); note: nearly all actives have a fitted effect of over 50% in size
* = called active by the depositor; i = inactive; ? = inconclusive; . = no result given; + = active, no number; [ ] = dose if it differs, or a comment. Calls come from the whole dose curve; as a rule, active = well fitted curve in the direction sought with a large enough effect; inconclusive = small, poorly fitted or top-dose-only effect, or another doubt; inactive = no such curve, though single readings can be large; an effect the other way counts as inactive or inconclusive. Unless noted, % is set by controls: 0 for no effect and ±100 for the full control effect; potency is the fitted concentration of half-maximal effect.

SMILES | BLM inh | FEN1 inh | L3MBTL1 block | APE1 inh | RECQ1 inh-1 | WRN helicase inh | RECQ1 inh-2 | others
CCc1ccc2oc(-c3cc(NC(=O)COc4ccc(C)cc4)ccc3O)nc2c1 | . | 11% | . | . | . | . | .
CCn1c(C)nc2cc(C(=O)N/N=C/c3cccc(OC)c3O)ccc21 | -20% | ? | -28% | 0% | 25% | -21% | .
CCCCOc1ccccc1C(=O)Nc1nonc1-c1ccccc1 | -11% | -1% | . | . | . | . | .
O=C(CN1C(=O)COc2ccc(S(=O)(=O)NC3CCCC3)cc21)NCc1ccc(Cl)cc1 | -1% | -2% | . | . | . | . | .
CC(NC(=O)c1cnc2ccccc2n1)c1ccccc1 (stereo not given) | -12% | -10% | . | -8% | . | -17% | .
Cc1sc2ncn(CC(=O)NCc3ccco3)c(=O)c2c1-c1ccc(F)cc1 | -8% | 7% | -9% | -3% | -15% | -17% | .
CCOc1ccc(/C=C(\C(=O)O)c2ccc(S(=O)(=O)N3CCOCC3)s2)cc1OC | -20% | 0% | -13% | -7% | 1% | -10% | . | RECQ1 conf=-2%;ADP FP counter=?
CC(=O)Nc1ccc(/C=N/NC(=O)c2cc(-c3ccco3)nc3ccccc23)cc1 | -5% | -7% | 3% | 6% | 2% | -1% | .
CSc1ncccc1C(=O)N1CCC(C)(C(=O)O)C1 (stereo not given) | . | . | . | . | . | 4% | .
O=C(CCCN1C(=O)/C(=C/c2cccs2)SC1=S)Nc1cccnc1 | -10% | 1% | -6% | 1% | -20% | -18% | .
O=C(NC(Cc1c[nH]c2ccccc12)C(=O)O)/C(=C/c1ccc2c(c1)OCO2)NC(=O)c1ccccc1 (stereo not given) | -1% | -1% | . | -5% | -5% | 8% | . | RECQ1 conf=4%;ADP FP counter=?
Cc1nc2ccc(C(=O)Nc3cccc([N+](=O)[O-])c3)cc2s1 | -2% | -6% | -1% | -9% | ? | -20% | -6%
Cc1ccc(NC(=O)C2(c3cccs3)CCOCC2)cc1Cl | -3% | -1% | . | . | . | . | .
O=C(NC(Cc1ccccc1)C(=O)O)c1ccc(S(=O)(=O)N2CCCCC2)cc1 (stereo not given) | 3% | 0% | . | 3% | -4% | -1% | . | RECQ1 conf=12%;ADP FP counter=?
CCC(C)C(NC(=O)OC(C)(C)C)C(=O)NC1COC2CC(n3ccc(=O)[nH]c3=O)OC12 (stereo not given) | 3% | -3% | . | 2% | i | . | .
Cn1c(N)c(C(=O)COC(=O)CC(NC(=O)c2ccccc2Cl)c2ccccc2)c(=O)n(C)c1=O (stereo not given) | -2% | 4% | 8% | 0% | -14% | -4% | . | RECQ1 conf=8%;ADP FP counter=4%
Cc1ccc(CN2C(=O)c3ccccc3C2c2nnnn2-c2c(C)cccc2C)cc1 (stereo not given) | . | . | . | . | . | -6% | .
COc1ccc2cc(C)c3nnc(SCC(=O)Nc4cc(OC)c(OC)cc4C(=O)O)n3c2c1 | -1% | -13% | 0% | 1% | -3% | -8% | . | RECQ1 conf=21%;ADP FP counter=-8%
CC(C)c1onc(-c2c(Cl)cccc2Cl)c1COc1ccc(/C=C/c2cccc(C(=O)O)c2)c(Cl)c1 | 32µM* | . | . | -5% | 32µM* | . | 35µM*
CCOc1ccc(CC(=O)NCCc2csc(-c3ccc(C(F)(F)F)cc3)n2)cc1 | 0% | 22% | . | . | . | . | .
CCOc1ccc(NC(=O)c2ccccc2NC(=O)CN(C)CC(=O)Nc2ccc(C)cc2)cc1 | -1% | 0% | -8% | -7% | ? | -5% | -2%
Cc1ccc(C(=O)CSc2nnc(-c3ccco3)n2C)cc1 | 3% | 1% | 7% | 12% | i | ? | .
CN(C)c1ccc(/C=C/c2cc[n+]([O-])c3ccccc23)cc1 | . | 15% | . | . | . | . | .
Cn1cc(-c2ccccc2C(N)=O)c(=O)c2cc(Cl)ccc21 | 5% | 1% | 17% | -2% | i | 0% | .
COc1ccc(OCCN(C)CC(=O)Nc2ccccc2SC)cc1 | -3% | -3% | . | -17% | . | -5% | .
SMILES | BLM inh | FEN1 inh | L3MBTL1 block | APE1 inh | RECQ1 inh-1 | WRN helicase inh | RECQ1 inh-2 | others
COc1ccc2c(C)cc(SCC(=O)Nc3nsc(-c4ccc(C)cc4)n3)nc2c1 | 0% | 2% | 3% | ? | i | 5% | .
COc1ccccc1C(=O)Nc1ccc(-c2nnc(SCC(=O)O)n2C)cc1 | -4% | -1% | . | -5% | i | -19% | . | RECQ1 conf=17%;ADP FP counter=-11%
Cc1cc(NC(=O)CCSc2ccccc2)ccc1Br | -9% | -19% | 23% | -3% | 3.5µM* | -2% | -13%
COc1cc(/C=N\NC(=O)c2ccc(Cn3nc([N+](=O)[O-])c(Cl)c3C)o2)ccc1O | -18% | ? | . | -6% | -15% | -26% | .
C#CCn1c(=NC(=O)c2ccc(S(=O)(=O)N3CCc4ccccc4C3)cc2)sc2cc(S(N)(=O)=O)ccc21 | -11% | 5% | 7% | 0% | -8% | 13% | . | RECQ1 conf=-10%;ADP FP counter=?
CCCN(CCC)c1ccc(/C=C/c2ccnc3ccccc23)cc1 | . | -1% | . | . | . | . | .
Cc1noc(C)c1COc1ccc(C(=O)Nc2ccccc2)cc1 | -2% | 0% | . | -6% | -13% | -8% | . | RECQ1 conf=2%;ADP FP counter=?
COCCN1C(=O)C(=O)/C(=C(/O)c2ccc(S(=O)(=O)N3CCOCC3)cc2)C1c1cccc(O)c1 (stereo not given) | 8% | -13% | 1% | -8% | -3% | 1% | . | RECQ1 conf=0%;ADP FP counter=4%
C[C@H](O)C#Cc1ccc2c(c1)O[C@@H](CN(C)Cc1ccc(-c3ccccc3)cc1)[C@H](C)CN([C@@H](C)CO)S2(=O)=O | . | . | . | . | . | -2% | .
Cc1ccc(C2C(C#N)=C(N)Oc3c2oc(CO)cc3=O)o1 (stereo not given) | -1% | 3% | ? | ? | 40µM* | -1% | 8%
O=C1C[C@H](c2ccc(-c3ccccc3)cc2)N1S(=O)(=O)c1ccccc1[N+](=O)[O-] | 2% | -15% | . | 0% | -2% | . | .
COCCNC(=O)c1onc(CSc2cc(C)cc(C)c2)c1C(=O)O | -3% | 21% | 7% | 1% | i | -1% | . | RECQ1 conf=0%;ADP FP counter=1%
Cc1cc(=O)c2c(O)c3c(O)cc(=O)c4c3c3c(cc(O)c1c23)C(C)(C)C=4O | 7.1µM* | . | . | 6% | 1.8µM* | . | i | RECQ1 conf=+;ADP FP counter=0.32µM*
C=C1C(=O)O[C@H]2[C@H]1CC/C(C)=C\CC[C@@]1(C)O[C@@H]21 | . | . | . | 2%[21 µM] | . | . | .
